# MCF10A rerep = A quantitative high throughput screen for small molecules that induce DNA re-replication in MCF 10a normal breast cells. MCF 10A DNA re-replication, Hoechst nuclear intensity, 48 h. Potency, µM (doses to about 46.1 µM), without a hit: at the top dose activity, positive = re-replication, actives largely listed as activators. 350,000 tested, 2.9% active. AID 624296, 2012; further: potency means the concentration at half of the fitted maximal effect; % of control where 0% means no effect; nearly all actives have a fitted effect of over 50% in size
# SW480 rerep = A quantitative high throughput screen for small molecules that induce DNA re-replication in SW480 colon adenocarcinoma cells; SW480 DNA re-replication, Hoechst DNA content imaging, 48 h; Potency, µM (series often up to 46.1 µM), for inactives: top-dose re-replication activation, actives largely listed as activators; 340,000 tested, 1.8% active; further: potency means the concentration at half of the fitted maximal effect; % of control where 0% means no effect; nearly all actives have a fitted effect of over 55% in size
#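 Readout is total intensity of Hoechst-stained nuclei, excited at 405 nm and collected at 500-530 nm. Compound treatment lasted 48 hr at 37 C in 5% CO2 before staining.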
# IL-1B inflam inh = qHTS for Inhibitors of Inflammasome Signaling: IL-1-beta AlphaLISA Primary Screen; activity change, % at 57.5 µM; 360,000 tested, 4.7% active; THP-1 LPS/ATP IL-1B secretion, AlphaLISA, 16 h; stronger effect = lower value; in the data active means activity change below about -50%; inconclusive means mostly about -30% to -49%; further: on the % scale 0 is the no-effect control and ±100 the full control effect
#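 Secreted IL-1B measured by AlphaLISA bead assay after 16 h compound exposure of THP-1 cells; compounds (final up to 57.5 uM) added 1 h before LPS (250 ng/mL) and ATP (1.25 mM) stimulation; lower signal means less secretion.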
# DT40 TDP1 no CPT = qHTS for Inhibitors of human tyrosyl-DNA phosphodiesterase 1 (TDP1): qHTS in cells in absence of CPT; DT40 Tdp1-/- hTDP1 cells, no CPT, ATP luminescence, 48 h; Potency, µM (titrated, usually from 46.2 µM), for inactives: at the highest dose activity change, negative = growth inhibition, actives largely listed as inhibitors; 420,000 tested, 15% active; AID 686978, 2013; further: potency means the concentration at half of the fitted maximal effect; on the % scale 0 is the no-effect control and ±100 the full control effect; nearly all actives have a fitted effect of over 55% in size
#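 Camptothecin absent (DMSO only). Human TDP1-complemented DT40 knockout cells, 400 cells/well, 37 °C for minimum 48 hr; ATP measured via CellTiter-Glo, 30 min dark incubation, luminescence.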
# Chronic BCR inh = qHTS Assay to Find Inhibitors of Chronic Active B-Cell Receptor Signaling. ABC-DLBCL IkBa-CBG/CBR reporter, luminescence ratio, 4 h. Potency, µM (titrated, usually from 46.1 µM), for inactives: top-dose activity change, negative = inhibition, actives largely listed as inhibitors. 340,000 tested, 0.05% active. AID 493014, 2011; active means well fitted inhibition curve with a large enough effect in the signal ratio, with a control signal flat, not every such curve was filed as active; inconclusive means small, poorly fitted or top-dose-only effect, or effect the other way, or a change in a side signal; the % refers to the signal ratio;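 further: potency means the concentration at half of the fitted maximal effect; plate controls were basal doxycycline-induced cells for no effect and cells given 10 µM MG132 for full effect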
#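 Concentration-response series (up to 46 uM) were applied to TMD8 dual-reporter cells for 4 h at 37C with doxycycline. Green/red ratio, after filter-overlap correction, defined %Activity; red signal alone was normalised to basal cells and zero luminescence.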
# DT40 TDP1 CPT = qHTS for Inhibitors of human tyrosyl-DNA phosphodiesterase 1 (TDP1): qHTS in cells in presence of CPT. chicken DT40 Tdp1-/-;hTDP1 cells + 20 nM CPT, ATP luminescence, 48 h. 420,000 tested, 12% active. AID 686979, 2013. Potency, µM (titrated, usually from 46.2 µM), for inactives: at the highest dose activity change, negative = growth inhibition, hits mostly inhibitors; further: potency means the concentration at half of the fitted maximal effect; on the % scale 0 is the no-effect control and ±100 the full control effect; nearly all actives have a fitted effect of over 55% in size
#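 Cell growth measured by CellTiter-Glo luminescence after a minimum 48 h, 37 C compound exposure with 20 nM CPT in Tdp1-knockout DT40 cells stably expressing hTDP1, seeded 400/well; qHTS titration format.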
# Starred values were filed as active, the others as inactive; ? = inconclusive; nt = no result given. Shown are actives, neighbours in structure and some others; about 19% of the full set was active somewhere. Unless noted, the call rests on the fitted dose curve; in most records, active means well fitted curve in the direction sought with a large enough effect; inconclusive means small, poorly fitted or top-dose-only effect, or another doubt; inactive means no such curve, though single readings can be large; an effect the other way counts as inactive or inconclusive.
SMILES,MCF10A rerep,SW480 rerep,IL-1B inflam inh,DT40 TDP1 no CPT,Chronic BCR inh,DT40 TDP1 CPT
Cc1ccc(NC(=O)CSc2ncnc3ccccc23)cc1S(=O)(=O)N1CCCCCC1,?,-4.7%,-90.0*,?,?,25.9µM*
Cc1ccc(Cl)cc1NC(=O)NCc1cccnc1,0.2%,18.4µM*,36.5,12.4%,5.0%,-11.5%
Cc1ccc(C)c(N2CC(C(=O)Nc3cc(C)on3)CC2=O)c1 (configuration not stated),10.9%,2.0%,0.5,7.5%,-8.8%,28.0%
CC(=O)Nc1ccc(C(=O)OCC(=O)/C(C#N)=C(\C)N)cc1,1.7%,-1.4%,-7.5,4.5%,-3.5%,6.2%
Cc1ccc(S(=O)(=O)c2cccc(S(=O)(=O)N3CCOCC3)c2)cc1S(=O)(=O)N1CCOCC1,3.4%,0.5%,-3.9,?,-8.1%,-8.7%
COc1ccccc1CNC(=O)Cn1c(=O)c2cccn2c2cccnc21,?,13.0%,0.0,-18.1%,-6.5%,-20.9%
CC1CCc2sc(C(=O)NCc3ccccn3)cc2C1 (configuration not stated),17.9%,15.2%,-14.3,16.4µM*,15.3%,18.4µM*
Cn1ccc2c(-c3cccc(C=O)c3)cc3c(c21)C1CCC3O1 (configuration not stated),nt,nt,23.7,?,nt,?
CCOc1ccc(-n2c(=O)c3sc4ccccc4c3n(Cc3cccc(C)c3)c2=O)cc1,nt,nt,nt,-28.6%,nt,1.1%
COc1ccc(C(CNC(=O)C(=O)Nc2ccc3c(c2)OCCO3)N2CCN(C)CC2)cc1 (configuration not stated),?,?,-4.6,-20.5%,1.7%,-7.0%
COC(=O)[C@@]12C[C@@H](CC(=O)NCCCN3CCCC3=O)C(=O)N(Cc3ccc4c(c3)OCO4)C1=CCC(C)(C)C2,nt,nt,6.7,?,nt,?
COC(=O)c1ccc(N2CCCCC2)c(NC(=O)c2ccco2)c1,?,0.1%,-1.6,23.1µM*,3.5%,?
CCOc1ccccc1C(=O)N/N=C/c1ccoc1,?,3.1%,0.0,19.8%,-0.1%,6.7%
Cc1ccccc1CN(C)CC(=O)NC(C)CCc1ccccc1 (configuration not stated),10.8%,-3.0%,-8.1,16.4µM*,-10.1%,?
NNC(=S)Nc1c(F)cc(F)cc1Br,?,5.7%,-10.5,13µM*,?,?
Cc1ccc(Cn2c(C(C)Nc3nc(-c4ccc(F)cc4)cs3)nc3cc(C(F)(F)F)ccc32)cc1 (configuration not stated),0.7%,-0.4%,-25.4,?,nt,20.6µM*
Cn1nc(C(F)(F)F)c(-c2ccc(Br)cc2)c1NC(=O)Nc1ccc(F)cc1F,20.6µM*,-1.4%,nt,?,-10.6%,?
CC1=C(C(=O)N2CCCCCC2)CC(CC(=O)NCCN2CCOCC2)C(=O)N1CCC1=CCCCC1 (configuration not stated),nt,nt,nt,1.6%,nt,4.0%
O=C(Cn1cc(S(=O)(=O)Cc2cccc(Cl)c2)c2ccccc21)NCCc1ccccc1,nt,nt,nt,-1.0%,nt,-10.5%
CC(=O)N1CCc2cc(S(=O)(=O)CCC(=O)Nc3ccc(Cl)cc3F)ccc21,6.3%,?,-7.0,-3.1%,-0.6%,-20.7%
O=C(Nc1nnc([C@@H]2C[C@H](O)[C@@H](CO)O2)s1)Nc1ccccc1F,nt,nt,39.0,0.0%,nt,-4.5%
C[C@H](CO)N1C[C@H](C)[C@H](CN(C)C(=O)c2ccccc2)OCc2ccccc2-c2c(n(C)c3ccccc23)C1=O,nt,nt,-3.2,?,nt,?
C[N+]1(CC(=O)c2ccc(-c3ccccc3)cc2)CCOCC1,nt,nt,nt,-16.2%,nt,?
Cc1cccc2cc(/C=N/Nc3ccc(C(=O)O)cc3)c(Cl)nc12,3.66µM*,17.0%,18.8,?,?,-26.3%
COCCNC(=O)CSc1nc(-c2ccccc2)c(-c2ccccc2)o1,1.3%,-8.1%,8.2,?,?,11.6µM*
SMILES,MCF10A rerep,SW480 rerep,IL-1B inflam inh,DT40 TDP1 no CPT,Chronic BCR inh,DT40 TDP1 CPT
CC(=O)N1c2ccc(S(=O)(=O)NCC3CCC(C(=O)Nc4cc(C)ccn4)CC3)cc2CC1C (configuration not stated),16.4%,?,-78.5*,16.4µM*,?,18.4µM*
O=C(Nc1ccc2oc(-c3ccncc3)nc2c1)c1c(F)c(F)c(F)c(F)c1F,-31.3%,4.1%,?,1.46µM*,?,0.731µM*
CCN(CC)C(=O)[C@H]1CC(CC(=O)NCc2cccc(C(F)(F)F)c2)C(=O)N2CCc3c([nH]c4ccc(OC)cc34)[C@]12C (some centres not stated),-41.1%,?,0.0,14.6µM*,-5.4%,16.4µM*
Cc1cc(/C=C2/NC(=O)N(Cc3ccccc3F)C2=O)c(C)n1-c1ccccn1,?,0.82µM*,18.6,-23.2%,?,5.3%
CCCN(C(=O)Cn1ncc2c1-c1ccccc1OC2)c1cccc(C)c1,nt,nt,nt,16.4µM*,nt,?
COc1ccc(F)cc1S(=O)(=O)NCC(=O)NCc1cc(=O)n(C)c(=O)n1C,2.4%,10.7%,0.0,1.7%,3.7%,12.8%
O=S1(=O)CC(N2CCCCC2)CN1Cc1cn(Cc2ccc(C(F)(F)F)cc2)nn1 (configuration not stated),nt,nt,4.7,-22.5%,nt,-6.7%
O=C(CCc1ccccc1)N=C1SC2CS(=O)(=O)CC2N1Cc1ccccc1 (configuration not stated),?,?,7.9,5.5%,2.7%,-15.7%
Cc1c(Cl)c([N+](=O)[O-])nn1CCCC(=O)Nc1c(Cl)cccc1Cl,13.3%,-7.4%,10.3,?,-5.3%,?
Cc1ccc(/C=C2/SC(=S)N(CC(=O)Nc3ncc(Cc4ccc(C)cc4)s3)C2=O)cc1,-10.8%,?,-2.1,11.6µM*,-6.5%,23.1µM*
CCn1cc(CCC(=O)NCc2cccc(OC)c2OC)c2ccccc21,-9.3%,0.6%,-14.2,16.4µM*,-4.3%,18.4µM*
Nc1nnnn1-c1ccccc1,nt,nt,nt,-0.9%,nt,-18.9%
CC(=O)N/C(=C\c1ccccc1)C(=O)OC(C)C(=O)Nc1ccccc1F (configuration not stated),-3.4%,-9.0%,-20.0,-8.6%,-13.5%,-3.2%
COc1ccccc1N(C)C,nt,nt,nt,3.3%,nt,-2.0%

# Compound activity: PubChem, National Center for Advancing Translational Sciences (NCATS)
